Experimental data from PubChem BioAssay.
Active and inactive are the calls of the source. Unless noted, how the calls were made is not given here.

Assays:
[1] = compounds binding Alexa647 anti-His antibody – biochemical, small-molecule microarray, 635 nm fluorescence, artefact control for SMM control protein annotation, primary screen (AID 1128); conditions: higher = more signal;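 further: score merges feature fluorescence with signal-to-noise for each printed compound spot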
[2] = test system: Human papillomavirus type 1a E7 protein (residues 1-88); test: HPV1a E7 small-molecule binders, primary screen, biochemical, small-molecule microarray, residues 1-88, 635 nm (AID 1129); conditions: small-molecule microarray binding, fluorescence 635 nm; higher = more signal
[3] = target: Focal adhesion kinase 1 (Homo sapiens) (UniProt Q05397); test: PTK2 protein binding on printed compound slides – biochemical, small-molecule microarray, 635/667 nm fluorescence, BSA, DTT, primary screen (AID 1130); conditions: 635 nm fluorescence, higher = more signal;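 further: composite of spot emission at 667 nm and signal to noise over triplicate slides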
Focal adhesion kinase 1 (Homo sapiens), sequence (Q05397 whole entry, looked up): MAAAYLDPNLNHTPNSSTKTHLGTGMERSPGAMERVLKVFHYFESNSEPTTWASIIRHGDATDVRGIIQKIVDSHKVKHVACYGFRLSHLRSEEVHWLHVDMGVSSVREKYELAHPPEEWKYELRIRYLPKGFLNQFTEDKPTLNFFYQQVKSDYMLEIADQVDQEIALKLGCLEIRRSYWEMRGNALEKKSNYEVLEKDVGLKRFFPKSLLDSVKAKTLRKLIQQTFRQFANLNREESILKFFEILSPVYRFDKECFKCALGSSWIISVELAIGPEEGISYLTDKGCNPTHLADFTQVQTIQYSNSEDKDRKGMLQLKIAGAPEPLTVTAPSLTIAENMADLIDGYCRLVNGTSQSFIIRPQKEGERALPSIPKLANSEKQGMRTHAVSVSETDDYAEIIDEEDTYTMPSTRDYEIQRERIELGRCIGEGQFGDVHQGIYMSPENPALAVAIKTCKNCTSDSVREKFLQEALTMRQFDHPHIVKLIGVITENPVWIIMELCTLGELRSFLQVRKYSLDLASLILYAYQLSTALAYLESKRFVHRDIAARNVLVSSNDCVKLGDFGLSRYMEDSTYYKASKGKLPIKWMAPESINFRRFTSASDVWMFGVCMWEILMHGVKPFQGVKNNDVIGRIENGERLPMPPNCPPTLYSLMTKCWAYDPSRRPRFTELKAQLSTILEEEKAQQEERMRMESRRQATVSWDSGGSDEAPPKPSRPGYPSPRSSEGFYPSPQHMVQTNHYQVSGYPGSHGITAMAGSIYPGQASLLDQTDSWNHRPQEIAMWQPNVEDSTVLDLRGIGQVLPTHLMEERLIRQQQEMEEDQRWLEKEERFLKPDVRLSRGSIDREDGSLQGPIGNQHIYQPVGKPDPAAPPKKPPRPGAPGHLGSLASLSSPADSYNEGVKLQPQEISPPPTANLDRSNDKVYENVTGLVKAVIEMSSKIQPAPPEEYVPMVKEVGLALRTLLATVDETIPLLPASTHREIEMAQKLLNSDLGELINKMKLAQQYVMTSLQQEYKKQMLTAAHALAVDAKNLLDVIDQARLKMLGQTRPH

[4] = test system: Fibrinogen (Alexa647-labelled); test: Alexa647-fibrinogen binding to printed small molecules – biochemical, small-molecule microarray, 635/667 nm fluorescence, artefact control for SMM control-protein annotation, profiling panel (AID 1131); conditions: fibrinogen-A647 binding fluorescence, higher = more signal;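 further: z-score merges 667 nm fluorescence with per-spot signal-to-noise over triplicate slides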
[5] = target: Follistatin (Homo sapiens) (UniProt P19883); test: FST protein binding to printed compounds – biochemical, small-molecule microarray, 635/667 nm fluorescence, primary screen (AID 1132); conditions: 635 nm fluorescence, higher = more signal
Follistatin (Homo sapiens), sequence (P19883 whole entry, looked up): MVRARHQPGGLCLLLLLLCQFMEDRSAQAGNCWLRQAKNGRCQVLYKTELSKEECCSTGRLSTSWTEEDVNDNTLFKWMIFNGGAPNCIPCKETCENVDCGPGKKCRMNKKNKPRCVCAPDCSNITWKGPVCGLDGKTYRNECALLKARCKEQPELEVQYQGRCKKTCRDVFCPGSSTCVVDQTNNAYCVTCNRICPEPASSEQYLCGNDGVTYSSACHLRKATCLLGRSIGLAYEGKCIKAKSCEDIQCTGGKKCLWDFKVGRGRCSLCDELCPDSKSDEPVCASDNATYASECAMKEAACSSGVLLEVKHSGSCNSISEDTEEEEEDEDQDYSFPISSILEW

[6] = target: Fibroblast growth factor 2 (Homo sapiens) (UniProt P09038); test: basic fibroblast growth factor binding to printed compounds – biochemical, small-molecule microarray, 635/667 nm fluorescence, primary screen (AID 1133); conditions: FGF2, fluorescence 635/667, higher = more signal
Fibroblast growth factor 2 (Homo sapiens), sequence (P09038 whole entry, looked up): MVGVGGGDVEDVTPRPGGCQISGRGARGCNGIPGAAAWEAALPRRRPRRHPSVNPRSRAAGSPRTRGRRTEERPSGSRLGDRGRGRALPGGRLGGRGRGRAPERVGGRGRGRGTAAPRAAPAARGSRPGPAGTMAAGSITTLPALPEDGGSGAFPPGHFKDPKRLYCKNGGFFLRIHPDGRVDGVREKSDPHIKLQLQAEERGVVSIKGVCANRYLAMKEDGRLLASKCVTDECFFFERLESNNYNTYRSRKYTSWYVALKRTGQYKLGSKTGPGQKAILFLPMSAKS

[7] = JC-1 mitochondrial potential readout, lung cancer cells – cell-based, A549, JC-1 fluorescence, basal, 24 h, 100 nL, profiling panel (AID 1138); conditions: higher = more signal;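 further: A549 lung adenocarcinoma cells under basal conditions with no added stimulus; test concentration not given here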
Lefty1 = Lefty1 protein binding to printed compounds – biochemical, small-molecule microarray, 635/667 nm fluorescence, primary screen (AID 1139); conditions: fluorescence 635/667, higher = more signal
[8] = test system: wheat germ agglutinin (Triticum aestivum), Alexa647-labelled; test: Alexa647-WGA lectin binding to printed small molecules – biochemical, small-molecule microarray, 635/667 nm fluorescence, artefact control for SMM control-protein annotation, profiling panel (AID 1140); conditions: WGA-A647 binding, 635 nm fluorescence, higher = more signal;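 further: score merges 667 nm feature emission with signal to noise over triplicate slides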
[9] = target: Luciferin 4-monooxygenase (Photinus pyralis) (UniProt P08659); test: inhibition of purified Photinus pyralis luciferase – biochemical, luminescence, purified enzyme, 2006 set, primary screen (AID 1141); conditions: purified firefly luciferase, SteadyGlo luminescence, 30 min; higher = more signal, called active from +8 up or from −8 down;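 further: cell-free assay with purified firefly luciferase at 100 ng per well in PBS; test concentration not given here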
Luciferin 4-monooxygenase (Photinus pyralis), sequence (P08659 whole entry, looked up): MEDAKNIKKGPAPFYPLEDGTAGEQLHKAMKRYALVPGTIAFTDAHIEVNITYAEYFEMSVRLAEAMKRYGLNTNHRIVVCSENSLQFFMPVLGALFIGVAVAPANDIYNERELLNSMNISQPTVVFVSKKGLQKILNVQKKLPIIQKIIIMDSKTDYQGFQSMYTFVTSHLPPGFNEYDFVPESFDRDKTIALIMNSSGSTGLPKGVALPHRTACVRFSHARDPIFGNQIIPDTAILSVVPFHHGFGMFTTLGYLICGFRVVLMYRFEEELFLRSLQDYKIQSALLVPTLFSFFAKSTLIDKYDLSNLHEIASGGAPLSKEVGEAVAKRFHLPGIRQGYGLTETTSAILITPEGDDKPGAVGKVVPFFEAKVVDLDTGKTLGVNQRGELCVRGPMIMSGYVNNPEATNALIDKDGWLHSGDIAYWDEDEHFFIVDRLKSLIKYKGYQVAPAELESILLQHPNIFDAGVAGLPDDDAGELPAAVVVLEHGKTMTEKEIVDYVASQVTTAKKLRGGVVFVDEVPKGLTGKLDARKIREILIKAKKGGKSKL

[10] = test system: Wnt5a (protein binding on small-molecule microarray); test: small molecules binding Wnt5a protein – biophysical, small-molecule microarray, 635/667 nm fluorescence, primary screen (AID 1142); conditions: 635 nm fluorescence, higher = more signal;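 further: fluorescence read at 667 nm with signal to noise per printed feature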
[11] = ATP-based viability of Huh7 replicon cells – cell-based, CellTiter-Glo luminescence, basal, 48 h, cytotoxicity control for HCV replication inhibitor project, primary screen (AID 1143); conditions: higher = more signal, called active from +8 up or from −8 down;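 further: Huh7 hepatoma cells carrying a hepatitis C replication reporter with no stimulus; test concentration not given here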
[12] = Pseudomonas biofilm growth suppression – PAO1 strain, BacTiter-Glo luminescence, LB-PBS, primary screen (AID 1144); conditions: P. aeruginosa PAO1 biofilm, 12 h, higher = more signal
[13] = basal CRE-LacZ reporter activity in PC12 – cell-based, unstimulated, primary screen (AID 1145); conditions: no forskolin, luminescence, 4.5 h, higher = more signal, called active from +8 up or from −8 down
[14] = forskolin-driven CRE-LacZ activity in PC12 – cell-based, CRE-LacZ reporter, forskolin-stimulated, primary screen (AID 1146); conditions: luminescence, 4.5 h, higher = more signal, called active from +8 up or from −8 down;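 further: PC12 cells with 6xCRE LacZ reporter stimulated by forskolin 10 µM; beta-galactosidase reporter signal reflecting CREB driven transcription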
[15] = target: Streptavidin (Streptomyces avidinii) (UniProt P22629); test: compounds binding control protein streptavidin – biophysical, small-molecule microarray, 635/667 nm fluorescence, artefact control for SMM compound annotation, primary screen (AID 1147); conditions: higher = more signal;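 further: signal reflects streptavidin binding to arrayed compounds as a control protein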
Streptavidin (Streptomyces avidinii), sequence (P22629 whole entry, looked up): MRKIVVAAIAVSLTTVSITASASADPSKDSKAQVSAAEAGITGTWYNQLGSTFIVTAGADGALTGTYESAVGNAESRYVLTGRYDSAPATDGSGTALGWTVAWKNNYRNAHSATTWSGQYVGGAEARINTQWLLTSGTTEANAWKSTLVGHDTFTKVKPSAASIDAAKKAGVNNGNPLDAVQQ

[16] = probe aInhba binding on compound microarray – biochemical, small-molecule microarray, 635/667 nm fluorescence, primary screen (AID 1148); conditions: higher = more signal;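 further: score merges 667nm spot fluorescence with signal-to-noise for antibody binding to printed compounds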
Torsin-1A (Homo sapiens) [17] = target: Torsin-1A (Homo sapiens) (UniProt O14656); test: TOR1A wild-type binding on microarray – cell lysate, small-molecule microarray, lysate, 635/667 nm, primary screen (AID 1149); conditions: COS7 hTOR1A-WT lysate, 635 nm fluorescence, higher = more signal
Torsin-1A (Homo sapiens), sequence (O14656 whole entry, looked up): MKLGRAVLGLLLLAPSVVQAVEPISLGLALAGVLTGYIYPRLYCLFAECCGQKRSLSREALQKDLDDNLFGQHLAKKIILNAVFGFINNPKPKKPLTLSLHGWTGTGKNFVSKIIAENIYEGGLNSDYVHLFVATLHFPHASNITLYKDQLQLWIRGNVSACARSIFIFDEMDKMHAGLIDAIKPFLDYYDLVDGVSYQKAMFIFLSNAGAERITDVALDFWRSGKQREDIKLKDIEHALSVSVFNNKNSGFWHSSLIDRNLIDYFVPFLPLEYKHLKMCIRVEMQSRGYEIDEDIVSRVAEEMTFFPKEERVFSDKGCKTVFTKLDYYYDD

Torsin-1A (Homo sapiens) [18] = target: Torsin-1A (Homo sapiens) (UniProt O14656); test: torsin A mutant lysate binding on microarrays – cell lysate, small-molecule microarray, COS7 lysate, 635/667 nm fluorescence, primary screen (AID 1150); conditions: COS7 hTOR1A mutant lysate, 635 nm fluorescence, higher = more signal;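 further: score pools 667 nm emission and signal to noise measuring lysate protein binding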
[19] = test system: Sonic hedgehog protein (Shh); test: Sonic hedgehog microarray binding compounds – biochemical, small-molecule microarray, 635/667 nm fluorescence, primary screen (AID 1151); conditions: 635 nm fluorescence, higher = more signal;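 further: Shh protein binding to compounds spotted on small-molecule microarray slides; score combines spot fluorescence intensity with signal-to-noise across triplicate slides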

SMILES	composite z-score [1]	composite z-score [2]	composite z-score [3]	composite z-score [4]	composite z-score [5]	composite z-score [6]	z-score [7]	composite z-score (Lefty1)	composite z-score [8]	z-score [9]	composite z-score [10]	z-score [11]	z-score [12]	z-score [13]	z-score [14]	composite z-score [15]	composite z-score [16]	composite z-score (Torsin-1A (Homo sapiens) [17])	composite z-score (Torsin-1A (Homo sapiens) [18])	composite z-score [19]
C[C@@]1([C@@H](NC(=O)c2cccs2)c2ccc(-c3ccccc3)cc2)C[C@H]1C1CCCCC1	-1.16	-0.678	0.429	-1.76	-0.27	-1.48	-0.255	-0.507	-1.45	1.44 (inactive)	-0.465	-4.41 (inactive)	0.141 (inactive)	0.201 (inactive)	-0.169 (inactive)	-0.649	-0.157	-1.24	-0.787	-1.46
COC(=O)[C@@]1(Cc2ccc(F)cc2)[C@@H]2[C@@H](CC(=O)[C@H]2CC(=O)C(=O)N2CCCC2)CN1C(=O)c1ccccc1	0.266	1.24	1.51	0.931	0.95	0.455	0.694	-1.01	0.772	2.19 (inactive)	0.603	-2.93 (inactive)	0.925 (inactive)	0.766 (inactive)	0.526 (inactive)	1.48	1.4	0.0262	0.666	-0.695
CC(C)N1CC=CC23O[C@@H]4C=CCOC(=O)[C@@H]4[C@H]2C(=O)N(CCCCCCO)[C@@H]3C1=O (stereo not given in full)	-0.249	-0.407	-0.181	-1.66	-0.663	-1.19	-0.525	-0.0359	0.666	0.287 (inactive)	-0.301	-0.0015 (inactive)	-0.839 (inactive)	-0.627 (inactive)	-0.421 (inactive)	-0.665	-0.097	-2.54	-0.976	1.08
COc1ccc(CCNC(=O)[C@@H]2c3ccccc3C(=O)N(Cc3ccccc3)[C@H]2c2ccc(CO)cc2)cc1	0.597	0.529	-0.0502	-0.279	0.987	0.363	1.77	0.442	0.791	0.582 (inactive)	-0.039	-2.05 (inactive)	-1.57 (inactive)	0.971 (inactive)	-1.15 (inactive)	0.0585	-0.0195	-0.447	0.954	0.832
CCOC(=O)C1=CCC(c2cccc(Cl)c2)O1 (stereo not given)	0.433	0.54	-0.192	0.2	-0.0085	-0.505	-1.14	-0.0196	0.225	1.7 (inactive)	-0.0719	-4.6 (inactive)	-1.23 (inactive)	-0.471 (inactive)	0.0691 (inactive)	-0.164	0.0541	0.368	0.263	-0.549
CC(C)(C)OC(=O)CC[C@@]1(C(=O)N2CCCCC2)N=C(c2ccc(OCCCO)cc2)O[C@@H]1c1ccccc1N=[N+]=[N-]	2.83	1.27	1.7	0.99	1.26	0.722	1.95	0.0141	1.25	-11.7 (active)	0.258	-2.66 (inactive)	-0.197 (inactive)	0.227 (inactive)	-1.62 (inactive)	2.05	0.401	0.332	0.827	0.292
Cc1ccc(S[C@]2(C(=O)NCc3ccccc3)CC(=O)N(C3Cc4ccccc4C3)[C@@H]2c2ccc(CO)cc2I)cc1	-1.12	-0.621	-0.17	-0.151	-0.328	-0.244	1.24	-0.582	0.146	-1.26 (inactive)	-0.265	-2.56 (inactive)	-0.394 (inactive)	-0.179 (inactive)	-0.17 (inactive)	-0.299	-0.157	-0.265	-1.03	-0.0358
COc1ccccc1CN1C(=O)c2ccccc2[C@@]2(Cc3ccccc3N(C3CC3)C2=O)[C@@H]1c1ccc(CO)cc1	0.131	-1.12	-0.175	-0.248	0.253	-1.17	0.111	-0.154	-0.0487	-0.379 (inactive)	-0.507	-0.0976 (inactive)	1.13 (inactive)	0.622 (inactive)	-0.148 (inactive)	-0.189	-0.125	-1.68	-0.821	-0.27
C=CCOC(=O)[C@@H]1[C@H]2C(=O)O[C@H](c3ccccc3)[C@H](c3ccccc3)N2[C@H](c2ccc(OCCOC(=O)[C@@H]3C[C@@H]4C(=O)N5CCC[C@H]5C(=O)N4[C@@H]3c3cccc(OCCO)c3)cc2)[C@@]12C(=O)Nc1ccc(I)cc12	1.16	1.07	0.468	0.4	1.43	1.92	-1.17	1.42	0.504	1.13 (inactive)	0.667	-1.77 (inactive)	-0.49 (inactive)	-1.2 (inactive)	-0.725 (inactive)	0.161	-0.0221	0.85	0.623	2.01
